KLK7 zymogen act = activates the human kallikrein-7 zymogen. P49862. purified proKLK7, EDANS-DABCYL substrate fluorescence; 100% is mature enzyme control, 0% vehicle. activation, % at 7 µM. 370,000 compounds, 0.9% hits;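 active means activation above the mean of all tested compounds plus 3 SD, computed per campaign excluding outliers beyond control limits, cut at about 13% in these data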
Target sequence (P49862 whole entry, looked up): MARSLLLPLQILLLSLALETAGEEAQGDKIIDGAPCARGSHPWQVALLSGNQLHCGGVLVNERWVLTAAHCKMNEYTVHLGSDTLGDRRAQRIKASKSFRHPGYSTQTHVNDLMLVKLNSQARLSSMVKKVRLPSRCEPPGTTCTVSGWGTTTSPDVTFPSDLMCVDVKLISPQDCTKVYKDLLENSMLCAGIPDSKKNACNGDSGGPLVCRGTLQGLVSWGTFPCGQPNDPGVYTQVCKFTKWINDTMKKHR
Neddylation inh = inhibitors of human cullin neddylation; TR-FRET cullin neddylation, biochemical; calls only at 25 µM; 360,000 compounds, 0.58% hits; in the data active means inhibition above about 36%
FAS TE block = blocks the thioesterase domain of human fatty acid synthase; recombinant FAS-TE, OMFH fluorogenic substrate, fluorescence endpoint; inhibition, % at 15 µM; 360,000 compounds, 0.67% hits;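 active means compounds whose normalised, plate-corrected inhibition of enzyme fluorescence in the single-dose primary screen is 50% or more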;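 further: 0% = DMSO with enzyme and 100% = substrate without enzyme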
PfGluPho inh = PfG6PD (Plasmodium falciparum) enzyme inhibition; PfGluPho enzyme, NADPH resazurin-diaphorase fluorescence; inhibition, % at 20 µM; 350,000 compounds, 0.78% hits;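 active means inhibition reaching at least a set limit at 20 µM in the primary screen, cut at about 59% in these data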;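 further: 0% = DMSO wells with substrate and 100% = DMSO wells lacking glucose-6-phosphate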
KLK7 act conf = proKLK7 activation, confirmation; 3,200 compounds, 68% hits; purified proKLK7, EDANS-DABCYL substrate fluorescence; scaled: vehicle 0, mature enzyme 100; activation, % at 7 µM; AID 686949; shares compounds with KLK7 zymogen act;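 active means activation, as change over the incubation, above the mean of all tested compounds plus 3 SD, cut at about 13% in these data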
EDANS-DABCYL int = counter-screen for kallikrein-7 activators: EDANS-DABCYL optical interference. shares compounds with KLK7 zymogen act. EDANS-DABCYL substrate fluorescence interference, no enzyme, 4 h; solvent 0%, active enzyme control 100%. activation, % at 7 µM. 3,200 compounds, 80% hits. AID 686952;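 active means activation above the all-compound mean plus 3 SD, ignoring values outside control-based bounds, cut at about 4.8% in these data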;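 further: value is the 4 h activation minus the activation read at time zero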
Active calls of the source: *; i = inactive; · = no result shown; + = active, no number. Only some compounds are listed: those with a hit (about 2.7% of all), similar ones and a draw of the others.

SMILES	KLK7 zymogen act	Neddylation inh	FAS TE block	PfGluPho inh	KLK7 act conf	EDANS-DABCYL int
C=CCn1c(O)c(C(CC)=NCCc2c[nH]c3ccccc23)c(=O)[nH]c1=O	-1	i	4	20	·	·
C=CCn1c(O)c(C(CC)=Nc2cccc(C(=O)O)c2)c(=O)[nH]c1=O	0	i	-5	-11	·	·
O=C(c1cccn2c(=O)c3ccccc3nc12)N1CCC2(CC1)OCCO2	40*	·	-5	5	42*	49*
COc1cc2c(cc1OC)CC[N+](C)=C2	43*	·	-10	10	58*	53*
CC1C2Cc3ccc(O)cc3C1(C)CCN2CC1CC1 (configuration not stated)	0	·	·	·	·	·
CN1C(=O)N(C)C(=O)C2(Sc3ccccc3C2=O)C1=O	13*	i	-4	3	247*	233*
CCCCn1nnnc1C(c1cccc2ccccc12)N1CCC2(CC1)C(=O)NCN2c1ccccc1 (configuration not stated)	0	i	22	·	·	·
Cn1cc(C=O)c2nccnc21	0	i	-4	-15	·	·
CC1CCCC(C2(O)C(=O)Nc3ccccc32)C1=O (configuration not stated)	-1	i	2	-8	·	·
Cc1cccc(C)c1-n1nnnc1C(c1ccccc1)N1CCC2(CC1)C(=O)NCN2c1ccccc1 (configuration not stated)	0	i	39	·	·	·
O=C1NC(=O)C(=Cc2cc3c(cc2[N+](=O)[O-])OCO3)C(=O)N1	15*	i	-3	33	6	7.9*
C[C@]12CCC3C(CC[C@H]4C[C@H](O)CC[C@]34C)C1C[C@H](O)[C@@H]2O (some centres not stated)	0	i	-4	-11	·	·
Cc1cccc(N2C(=O)NC(=O)/C(=C/c3cc4c(cc3[N+](=O)[O-])OCO4)C2=O)c1	16*	+	-4	17	76*	76*
CC(C)(O)C1C2OC(=O)C1C1(O)CC3OC34C(=O)OC2C14C (configuration not stated)	0	i	0	9	·	·
c1ccc2oc(-c3ccc4c(c3)CNCc3cnnn3-4)cc2c1	22*	·	-2	·	19*	19*
O=C(c1ccc2c3c(cccc13)CC2)C1CCCN(CC2CC2)C1 (configuration not stated)	43*	·	-2	-13	-13	-4
COCCCn1c(N)c(C(=O)OC(C)COC)c2nc3ccccc3nc21 (configuration not stated)	52*	·	-6	0	75*	71*
CCOC(=O)c1c(N)n(CCN2CCCCC2)c2nc3ccccc3nc12	154*	·	-7	-1	29*	17*
CC(C(=O)c1ccc2ccccc2c1)N1CCCCC1 (configuration not stated)	32*	·	-7	-9	-2	1
C=CCOC(=O)COc1cc(C)cc2oc(=O)c3c(c12)CCC3	41*	i	12	-13	44*	44*
CN(C)[C@@H]1C(=O)C(C(N)=O)=C(O)[C@@]2(O)C(=O)C3=C(O)c4c(O)ccc(Cl)c4[C@@](C)(O)C3C[C@@H]12 (some centres not stated)	25*	i	-4	-3	17*	17*
CC(C)CN1Cc2cc(-c3ccccc3)ccc2-n2nncc2C1	0	·	3	·	·	·
Nc1ccc2ccc3cccc[n+]3c2c1	95*	i	-141	50	73*	66*
Cc1cccc(N2CCc3c2nc2ccccc2c3N)c1	22*	i	2	30	-27	-22
CC(C)NC(C)C(=O)c1ccc2ccccc2c1 (configuration not stated)	27*	·	-6	-12	4	8.3*
SMILES	KLK7 zymogen act	Neddylation inh	FAS TE block	PfGluPho inh	KLK7 act conf	EDANS-DABCYL int
O=C1NC(=O)N(CCNc2ncc(C(F)(F)F)cc2Cl)C(=O)C1Cc1ccc(Cl)cc1 (configuration not stated)	0	i	6	-5	·	·
CCC(=NCC1CCCO1)c1c(O)n(Cc2ccccc2)c(=O)[nH]c1=O (configuration not stated)	0	i	-7	-20	·	·
O=c1ccc2cc(O[C@@H]3O[C@@H](CO)[C@H](O)[C@@H](O)[C@@H]3O)c(O)cc2o1	65*	·	-5	6	77*	84*
Cc1nccc2c1[nH]c1ccccc12	36*	·	-4	-12	32*	36*
C#C[C@]1(O)CCC2C3C(=O)C=C4C(Cl)=CCC[C@]4(C)C3CC[C@@]21C (some centres not stated)	0	i	14	8	·	·
CC(C)n1c(=O)c(C=Nc2ccc(S(N)(=O)=O)cc2)c(O)n(Cc2ccco2)c1=O	0	i	-8	11	·	·
c1ccc2c(c1)[nH]c1cnccc12	46*	·	-4	22	18*	21*
S=C=Nc1ccccn1	-1	i	-8	4	·	·
CCc1nccc2c1[nH]c1ccccc12	46*	·	-1	7	47*	46*
O=S(=O)(c1ccc2ccccc2c1)N1Cc2cc(Br)ccc2-n2nncc2C1	1	·	·	·	·	·
O=[N+]([O-])c1ccc(C(c2ccc([N+](=O)[O-])cc2)c2ccc([N+](=O)[O-])cc2)cc1	1	i	47	10	·	·
CCOC(=O)[C@]12Cc3cc(C)ccc3[C@H]1N(C)C(=O)c1ccccc12	0	i	6	·	·	·
CCNc1nc(NC(C)(C)C)nc(SC)n1	-1	i	-1	1	·	·
CCOC(=O)[C@]12Cc3cc(Cl)ccc3[C@H]1N(C)C(=O)c1ccccc12	0	i	0	·	·	·
